Assay outcomes deposited in PubChem BioAssay by National Center for Advancing Translational Sciences (NCATS).
ClpP mod = qHTS Assay for Activators of ClpP | purified B. subtilis ClpP, FRET peptide cleavage, 20 min | ATP-dependent Clp protease proteolytic subunit (Bacillus subtilis (strain 168)), P80244 | 340,000 tested, 1.9% active | Potency, µM (top dose mostly 57.5 µM), inactives show top-dose activity change, negative = active | AID 651965, 2013; active = well fitted falling curve with a large enough effect; inconclusive = small, poorly fitted or top-dose-only effect; inactive = no such curve, though single readings can be large or run the other way; also: the source files actives as falling curves though it sought activators and does not explain the sign; nearly all actives have a fitted effect of over 65% in size
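Buffer: 100 mM Tris/HCl pH8, 100 mM KCl, 0.05% low protease BSA, 2.5% glycerol, 0.01% Tween-20. ClpP 10 microg/mL final; 20 min RT; delta FRET normalized to ADEP and DMSO controls.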
DT40 TDP1 no CPT = qHTS for Inhibitors of human tyrosyl-DNA phosphodiesterase 1 (TDP1): qHTS in cells in absence of CPT. DT40 Tdp1-/- hTDP1 cells, no CPT, ATP luminescence, 48 h. 420,000 tested, 15% active. Potency, µM (titrated, usually from 46.2 µM), for inactives: at the top dose activity change, negative = growth inhibition, most hits filed as inhibitors; also: % is scaled to controls: 0 for no effect and ±100 for the full control effect; nearly all actives have a fitted effect of over 55% in size
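Luminescent ATP content (CellTiter-Glo) served as the growth readout. Knockout chicken DT40 cells expressing human TDP1 were exposed to compounds without camptothecin for a minimum 48 hr at 37 °C.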
TDP1 block = qHTS Assay for Inhibitors of Tyrosyl-DNA Phosphodiesterase (TDP1) | 350,000 tested, 0.28% active | Potency, µM (top dose mostly 130 µM), for the others: at the highest dose activity change, negative = inhibition, usual class: inhibitors | Tyrosyl-DNA phosphodiesterase 1 (Homo sapiens), Q9NUW8 | recombinant TDP1, AlphaScreen DNA substrate cleavage; also: % is scaled to controls: 0 for no effect and ±100 for the full control effect; nearly all actives have a fitted effect of over 40% in size
Target sequence (Q9NUW8 whole entry, looked up): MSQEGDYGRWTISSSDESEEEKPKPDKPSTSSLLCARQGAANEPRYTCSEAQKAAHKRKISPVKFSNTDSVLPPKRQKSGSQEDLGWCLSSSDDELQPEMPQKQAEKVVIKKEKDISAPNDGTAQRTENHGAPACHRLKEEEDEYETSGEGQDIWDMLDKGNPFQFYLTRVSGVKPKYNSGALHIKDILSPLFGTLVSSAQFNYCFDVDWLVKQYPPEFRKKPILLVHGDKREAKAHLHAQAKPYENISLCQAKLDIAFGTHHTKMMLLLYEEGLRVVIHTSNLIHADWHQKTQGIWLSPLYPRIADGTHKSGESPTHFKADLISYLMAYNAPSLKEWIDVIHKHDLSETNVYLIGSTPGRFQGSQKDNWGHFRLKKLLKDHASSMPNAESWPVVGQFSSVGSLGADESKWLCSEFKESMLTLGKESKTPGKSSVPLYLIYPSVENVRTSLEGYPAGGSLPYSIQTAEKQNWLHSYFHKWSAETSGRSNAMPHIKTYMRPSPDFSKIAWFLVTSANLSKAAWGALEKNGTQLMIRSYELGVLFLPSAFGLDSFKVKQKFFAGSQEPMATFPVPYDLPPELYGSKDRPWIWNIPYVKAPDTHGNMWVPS
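AlphaScreen read-out: signal falls as enzyme removes the 3' tyrosine-FITC from a 5'-biotinylated DNA oligo (15 nM, 5 min, RT). Enzyme was E. coli-made recombinant Tdp1 at 1 nM, exposed to compound for 15 min beforehand; beads 10 ug/ml, 10 min.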
TDP1 cell CPT = qHTS for Inhibitors of human tyrosyl-DNA phosphodiesterase 1 (TDP1): qHTS in cells in presence of CPT | chicken DT40 Tdp1-/-;hTDP1 cells + 20 nM CPT, ATP luminescence, 48 h | Potency, µM (titrated, usually from 46.2 µM), without a hit: at the highest dose activity change, negative = growth inhibition, actives largely listed as inhibitors | 420,000 tested, 12% active | AID 686979, 2013; also: % is scaled to controls: 0 for no effect and ±100 for the full control effect; nearly all actives have a fitted effect of over 55% in size
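Cell growth measured by CellTiter-Glo luminescence after a minimum 48 h, 37 C compound exposure with 20 nM CPT in Tdp1-knockout DT40 cells stably expressing hTDP1, seeded 400/well; qHTS titration format.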
Numbers without * were called inactive; ? = inconclusive; . = no result shown; [ ] = another dose, or the depositor's remark. Compounds with a hit are over-represented: about 17% of the library has one in this group of screens. Unless noted, calls follow the shape of the dose curve; as a rule, active = well fitted curve in the direction sought with a large enough effect; inconclusive = small, poorly fitted or top-dose-only effect, or another doubt; inactive = no such curve, though single readings can be large; an effect the other way counts as inactive or inconclusive. Potency is read from the fitted curve at half-maximal effect.

SMILES	ClpP mod	DT40 TDP1 no CPT	TDP1 block	TDP1 cell CPT
COc1ccc(-c2csc(NC(CO)c3nc4ccccc4n3Cc3ccc(C)cc3)n2)cc1 (stereo not drawn)	-3%	?	.	26µM*
COc1cc(/C=C/c2ccc3cccc(OC)c3n2)c(O)c([N+](=O)[O-])c1	3%	-15%	8%	-24%
Cc1ccc(NC(=O)COCC(=O)Nc2ccc(F)cc2)cc1	3%	21µM*	3%	18µM*
COCC1CCCN(C(=O)c2cc(COc3ccc4ncccc4c3)on2)C1 (stereo not drawn)	-16%	5.8µM*	1%	7.3µM*
Cc1nc2ccccc2n1CCc1nc2c3ccccc3nc(SCc3ccc(C#N)cc3)n2n1	2%	-6%	6%	-16%
Cc1nc(N2CCOCC2)c2nc(-c3ccccc3)n(CCN3CCCCC3)c2n1	.	.	7%	.
CC1=NN(C(=O)COc2ccccc2C)C(O)(c2ccc(Cl)cc2)C1 (stereo not drawn)	1%	-7%	5%	-9%
Cc1ccc(C)c(C(C)NC(=O)c2ccc(Br)o2)c1 (stereo not drawn)	-2%	?	-1%	?
COC(=O)c1sc(N)c(C(=O)OC)c1CSc1nc2sc3c(c2c(=O)n1C)CCC3	-1%	26µM*	2%	?
Cc1ccc(NC(=O)c2nc[nH]c2C(=O)Nc2ccccc2F)cc1	0%	?	.	?
COc1cc(C(CC(=O)NCc2ccc(F)cc2)N2Cc3ccccc3C2=O)cc(OC)c1OC (stereo not drawn)	-2%	16µM*	0%	?
CNC[C@H]1OCc2ccccc2-c2ccccc2C(=O)N([C@H](C)CO)C[C@H]1C	-5%	2%	.	-3%
COC(=O)[C@]12CCCCC=C1N(Cc1ccc(Cl)cc1Cl)C(=O)[C@H](CC(=O)N1CCOCC1)C2	-3%	?	.	?
COc1cc(CCC(=O)Nc2ccc(Br)c(C(F)(F)F)c2)cc(OC)c1OC	?	21µM*	3%	18µM*
O=C(Nc1cccc(C(F)(F)F)c1)c1csc([C@@H]2O[C@H](CO)[C@H](O)[C@H](O)[C@H]2O)n1	2%	-5%	.	-5%
O=[N+]([O-])c1ccc(C[n+]2cccc(O)c2)cc1	1%	2%	0%	5%
CCn1c(C)cc(/C=C2\NC(=O)N(Cc3ccc(Cl)cc3)C2=O)c1C	-6%	?	6%	-14%
Cc1nc2ccc(NC(=O)c3cc(S(=O)(=O)N4CCOCC4)ccc3C)cc2s1	1%	23µM*	2%	?
Cc1cnc(CNc2ncncc2-c2ccoc2)cn1	.	-23%	.	-10%
NC(=O)c1cc(N2C(=O)C=CC2=O)ccc1Cl	-2%	16µM*	9%	13µM*
COc1ccc(OC)c(NC(=O)C(C)n2nc(C)c3c(C)n(-c4ccccc4)nc3c2=O)c1 (stereo not drawn)	2%	?	0%	?
COc1ccccc1NC(=O)CSC1=NC(=O)C(NC(C)=O)C(=O)N1 (stereo not drawn)	28µM*	-7%	-6%	5%
COc1ccc(N2CCN(C(=O)c3csc4ccccc34)CC2)cc1	-3%	?	2%	-21%
Cn1c(-c2ccccc2)c(/C=N/NC(=O)c2cccnc2)c2ccccc21	.	23µM*	5%	-19%
Cc1ccc(N2C(=O)CS/C2=N\C(=S)Nc2ccccc2)cc1	-1%	5.8µM*	.	?
SMILES	ClpP mod	DT40 TDP1 no CPT	TDP1 block	TDP1 cell CPT
Cc1ccc(C(=O)c2oc3ccccc3c2NC(=O)Cc2coc3cc(C)ccc23)cc1	-13%	?	1%	?
COCCNC(=O)C1(C)CCCN(C(=O)CCc2ccccc2)C1 (stereo not drawn)	2%	-5%	.	-18%
Cc1ncc2c(c1CNC(=O)c1ccc3c(c1)OCO3)CCN(C(=O)c1cc3ccccc3n1C)C2	.	-17%	.	-8%[9.04 µM]
COC(=O)c1ccc2c(=O)n3nc(Nc4ccc(F)cc4F)sc3nc2c1	-15%	6%	4%	12%
CC(C)(C)c1ccccc1NC(=O)NC1CCN(Cc2c(F)cccc2Cl)CC1	.	-7%	.	7%
Cc1cc(OCc2nnc(SCC(=O)O)n2-c2ccccc2)ccc1Cl	.	3%	3%	4%
